# According to PubChem BioAssay AID488922 (Johns Hopkins Ion Channel Center, 2010):
# The campaign covered roughly 310,000 compounds. About 3,800 (1.2%) were called active.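 How the source made its calls: active means ratio B-score over 3 SD below the library mean, with starting fluorescence within 5 SD of its mean; inactive means the rest, inconclusive results apart.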 This excerpt belongs to a sample that is enriched for actives.
# Target: Potassium channel subfamily K member 9 (Homo sapiens) (UniProt Q9NPC2)
# Assay: KCNK9 potassium channel inhibitors, primary screen, HEK293 cells, thallium flux (AID 488922);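 on B-score: negative B-score means less thallium flux so channel inhibition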
# Details: HEK293 KCNK9, FluxOR thallium flux fluorescence, at 10 µM; active compounds read low
# Sequence of Potassium channel subfamily K member 9 (Homo sapiens) (Q9NPC2 whole entry, looked up): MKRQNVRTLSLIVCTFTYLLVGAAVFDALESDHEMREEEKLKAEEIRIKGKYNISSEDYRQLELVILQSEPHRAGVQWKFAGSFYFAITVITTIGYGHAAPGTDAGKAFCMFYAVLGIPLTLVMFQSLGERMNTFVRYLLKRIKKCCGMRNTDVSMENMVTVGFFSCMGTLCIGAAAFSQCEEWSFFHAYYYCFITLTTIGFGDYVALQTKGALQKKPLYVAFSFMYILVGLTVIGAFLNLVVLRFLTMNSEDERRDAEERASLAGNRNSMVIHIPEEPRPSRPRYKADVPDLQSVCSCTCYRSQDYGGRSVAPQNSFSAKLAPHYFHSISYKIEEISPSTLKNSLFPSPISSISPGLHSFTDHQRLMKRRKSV
row,Structure (SMILES),B-score
1,Cc1ccc(OCC(=O)Nc2ccc(NC(=O)c3cccs3)cc2)c(C)c1,inactive
2,CCC(C)NC(=O)c1nn(C)c(=O)c2ccccc12 (stereo not given),inactive
3,Cc1ccc(CN(Cc2cccnc2)C(=S)Nc2cc(Cl)ccc2C)cc1,-7.5 (active)
4,COc1cccc(N2CC(NC(=O)c3ccc4ccccc4c3)CC2=O)c1 (stereo not given),inactive
5,O=C(COc1ccc(F)cc1)N(CC1=CCS(=O)(=O)C1)c1ccccc1,inactive
6,Cc1[nH]nc(SCC(=O)NCC(C)C)c1[N+](=O)[O-],inactive
7,CCN(CC)C(=O)CN(c1cccc([N+](=O)[O-])c1)S(=O)(=O)c1ccccc1,inactive
8,Cc1ccc(O)c(CNc2nc3ccccc3n2C)c1,inactive
9,COc1ccc(Cl)cc1NC(=O)CCN1CCOCC1,inactive
10,CC(C)C(c1nnnn1CCc1ccccc1)N1CCN(C(=O)c2ccco2)CC1 (stereo not given),inactive
11,Cc1ccccc1N1CCN(CC(=O)NCc2ccc(Cl)cc2)CC1,inactive
12,Cc1ccnc(SCCn2c(N(C)Cc3ccccc3)nc3c2c(=O)n(C)c(=O)n3C)n1,inactive
13,COc1cccc(CNc2nc3nc4c(c(=O)n3[nH]2)CCC4)c1,inactive
14,CC(/C=N/NC(=O)c1cc(-c2ccc3ccccc3c2)n[nH]1)=C\c1ccco1,-6.63 (active)
15,COc1ccc(C2CC(c3cccs3)=NN2C(=O)CSc2nncs2)cc1OC (stereo not given),inactive
16,O=C(Nc1c2c(nc3ccccc13)CCCC2)c1ccccc1Br,inactive
17,COc1ccccc1C(=O)Nn1cnnc1,inactive
18,Cc1cc(=O)[nH]c(N/N=C/c2ccc3c(c2)OCCO3)n1,inactive
19,O=S(=O)(NCc1ccc(Cl)cc1Cl)c1cccs1,inactive
20,O=C(CSc1ncn[nH]1)NCc1ccc2c(c1)OCO2,inactive
21,Cn1ccs/c1=N\S(=O)(=O)c1ccc(C(C)(C)C)cc1,inactive
22,Cc1ccc2cccc(OCCCOc3ccccc3CO)c2n1,inactive

row,Structure (SMILES),B-score
1,O=C(c1ccc(F)cc1)N1CCC(C(=O)N2CCN(S(=O)(=O)c3ccccc3Br)CC2)CC1,inactive
2,CCn1c(C(O)c2cc(OC)ccc2OC)nc2ccccc21 (stereo not given),inactive
3,CCOC(=O)C1CCc2nc3ccccc3c(=O)n21 (stereo not given),inactive
4,CCc1nc(SCC(=O)NNC(=O)c2ccc(C)cc2)c2ccccc2n1,inactive
5,COc1ccc(-c2nc(N)ncc2-c2ccc(Cl)cc2)c(O)c1,inactive
6,COCCNc1cc(-c2ccccc2)nc2cc(-c3cccc(F)c3)nn12,-9.68 (active)
7,CCNc1nc(-c2cc3ccccc3o2)cs1,inactive
8,CCOc1ncccc1C(=O)NCCc1ccc(OC)cc1,inactive
9,CSc1cccc(NC(=S)N(Cc2ccccc2)Cc2ccccn2)c1,inactive
10,CCN(/N=C/c1ccc(N(C)C)cc1)c1nc2ccccc2[nH]1,inactive
11,CCCNC(=O)CSc1nc(Cc2ccccc2)nc2ccccc12,-7.59 (active)
12,C=CCc1cc(S(=O)(=O)c2ccc(O)c(CC=C)c2)ccc1O,-11.9 (active)
13,CCOC(=O)C(C)Sc1nc2ccccc2c(=O)n1CC1CCCCC1 (stereo not given),-11.7 (active)
14,Cc1cc(C)n(CCNS(=O)(=O)c2ccc(Cl)cc2)n1,inactive
15,CNC(C)C#Cc1ccc2sc3cc(OC)c(OC)cc3c(=O)c2c1 (stereo not given),inactive
16,CCCn1nc(Oc2nc(NC(C)C)nc(N(C)C)n2)ccc1=O,inactive
17,C#CC(C)(C)NC(=O)c1cnc(-c2ccccc2)nc1-c1ccccc1,inactive
18,O=C(Nc1nonc1-c1ccc(Cl)cc1)c1ccco1,inactive
19,CCNCCC(=O)N1c2ccccc2Sc2ccc(NC(=O)OCC)cc21,inactive
20,O=C1CC2(CC(c3ccc(Cl)cc3)=NO2)C(=O)N1c1ccccc1 (stereo not given),inactive
21,O=C(N/C(=C\c1ccc([N+](=O)[O-])cc1)C(=O)N1CCCCC1)c1ccco1,inactive
22,CCCn1c(CCNc2nc(-c3ccc(OC)cc3)cs2)nc2ccccc21,inactive

row,Structure (SMILES),B-score
1,COc1ccc(CNS(=O)(=O)c2ccc(NC(=O)N3CCCCC3)cc2)cc1,inactive
2,O=C(NCCc1ccccc1)c1ccc2c(c1)N(Cc1ccccc1)CCS2,-9.05 (active)
3,CC1CCCCC1NC(=O)COC(=O)Cc1ccc(Br)cc1 (stereo not given),inactive
4,O=C(/C=C/c1ccccc1)Oc1coc(CSc2ncccn2)cc1=O,inactive
5,Cc1cccc(NC(=O)c2sc3nc4c(c(-c5ccco5)c3c2N)CCC4)c1,-10.4 (active)
6,Cc1ccc(-c2csc(NCCc3nc4cc(Cl)c(Cl)cc4n3CCOCCO)n2)cc1,-9.6 (active)
7,CC(=O)Nc1ccc(S(=O)(=O)N2CCC(NC(=O)c3ccccc3)CC2)cc1,inactive
8,Cc1c(NC(=O)c2cc(-c3ccc(Cl)s3)nc3ccccc23)c(=O)n(-c2ccccc2)n1C,inactive
9,Cc1ccnc(NC(=O)Cn2ccc([N+](=O)[O-])n2)c1,inactive
10,COc1ccc(NC(=O)C2CCC(CNC(=O)[C@@H]3Cc4ccccc4CN3)CC2)cc1 (stereo not given in full),inactive
11,CC1=NN(c2cccc(Cl)c2)C(=O)C12CC(C)=C(C)CS2 (stereo not given),-11.1 (active)
12,O=C(NCC1CCCO1)c1cc2c([nH]c3ccccc32)c(-c2ccc(F)cc2)n1 (stereo not given),inactive
13,CCOC(=O)[C@@H]1[C@H]2COc3ccc(Br)cc3[C@H]2N2C(=O)N(c3ccc(Cl)cc3)C(=O)[C@@]12C,-10.9 (active)
14,COc1ccc(C2CC(c3cccs3)=NN2c2ccc(F)cc2)cc1OC (stereo not given),-7.88 (active)
15,CN(c1ccccc1)S(=O)(=O)c1cccc(C(=O)NNC(=O)c2ccncc2)c1,inactive
16,Cc1ccc(N/N=C2\COC(C)(C)CC2=O)cc1,inactive
17,O=C(CCl)NNc1nc(-c2ccccc2)c2cc(Cl)ccc2n1,inactive
18,COc1ccccc1N1CC(C(=O)Nc2nnc(SCC(=O)NCC3CCCO3)s2)CC1=O (stereo not given),inactive
19,O=C(NCC(=O)N1CCCC(C(F)(F)F)C1)c1ccccc1F (stereo not given),inactive
20,CCCc1nc2ccccc2c(=O)n1/N=C/c1ccc(O)c(O)c1,inactive
21,Fc1cccc(Cl)c1CSc1ccc(-c2ccco2)nn1,-14.1 (active)
